Assay [1] in a line: A CellTox Green Cytotoxicity Assay to monitor cytotoxicity in HEK293 cells - 32 hour (AID 1224881). Further: nearly all actives have a fitted effect of over 40% in size. Further: potency means the concentration at half of the fitted maximal effect. The procedure, abridged: (§1)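 Cells (HEK293, 600/well) and dye reagent are dispensed together. After 5 h at 37 C, 23 nL compound is pinned in. Plates stay at 37 C for 40 h with fluorescence read at 0h, 8h, 16h, 24h, 32h and 40h.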
The nature of assay [2]: A CellTox Green Cytotoxicity Assay to monitor cytotoxicity in HepG2 cells - 0 hour (AID 1224882). Further: nearly all actives have a fitted effect of over 35% in size. Further: potency means the concentration at half of the fitted maximal effect. A digest of the protocol: (§2)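 Cells and non-lytic dye reagent are dispensed together (600 HepG2 cells/well) and incubated 5 h before DMSO compound transfer. Kinetic fluorescence is then recorded in the same wells during 40 h at 37 C.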
Assay [3] in a line: A CellTox Green Cytotoxicity Assay to monitor cytotoxicity in HEK293 cells - 8 hour (AID 1224884). Further: nearly all actives have a fitted effect of over 35% in size. A digest of the protocol:
as §1

Assay [4] is described as follows: qHTS RealTime-Glo MT Cell Viability Assay in HepG2 cells - 16 hour (AID 1224885). Further: nearly all actives have a fitted effect of over 50% in size. Further: potency means the concentration at half of the fitted maximal effect. A digest of the protocol: (§3)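 HepG2 cells were seeded at 600 cells/well together with NanoLuc luciferase and a cell-permeant prosubstrate, preincubated 5 h at 37 C/5% CO2, then pin-dosed with compounds in DMSO. Nonlytic luminescence from viable cells was read at each time point.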
Assay [5] in a line: qHTS RealTime-Glo MT Cell Viability Assay in HEK293 cells - 8 hour (AID 1224887). Further: nearly all actives have a fitted effect of over 50% in size. Further: potency means the concentration at half of the fitted maximal effect. A digest of the protocol:
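Real-time viability in HEK293: signal arises when living cells convert a prosubstrate for NanoLuc in the medium, so luminescence tracks viable cell number. Compound (23 nL, DMSO) added 5 h post-seeding; kinetic reads at 0–40 h, 37 C.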
A general note: qHTS replaces the single test concentration by a dilution series.

A short description of assay [6]: A CellTox Green Cytotoxicity Assay to monitor cytotoxicity in HEK293 cells - 16 hour (AID 1224888). Further: nearly all actives have a fitted effect of over 35% in size. A digest of the protocol:
as §1

Assay [7] is described as follows: qHTS RealTime-Glo MT Cell Viability Assay in HepG2 cells - 0 hour (AID 1224889). Further: nearly all actives have a fitted effect of over 50% in size. A digest of the protocol: as §3
Assay [8] can be described thus: A CellTox Green Cytotoxicity Assay to monitor cytotoxicity in HepG2 cells - 8 hour (AID 1224890). Further: nearly all actives have a fitted effect of over 45% in size. Further: potency means the concentration at half of the fitted maximal effect. A digest of the protocol:
as §2

Assay [9] in a line: qHTS assay to identify small molecule antagonists of the estrogen receptor alpha (ER-alpha) signaling pathway using the BG1 cell line in the presence of 0.1 nM 17-beta-estradiol - cell viability counter screen (AID 1259241). Further: nearly all actives have a fitted effect of over 40% in size. A digest of the protocol:
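VM7Luc4E2 cells (endogenous full-length ER-alpha, 4xERE-luciferase), cultured 5 days in charcoal-stripped serum, exposed to compounds with 0.1 nM 17beta-estradiol (final) for 22 hr at 37C. Viability read in same wells as live-cell protease fluorescence after 30 min.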

A short description of assay [10]: qHTS assay to identify small molecule antagonists of the androgen receptor (AR) signaling pathway using the MDA cell line in the presence of 0.5 nM R1881 - cell viability counter screen (AID 1259242). Further: nearly all actives have a fitted effect of over 45% in size. A digest of the protocol: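 Steps: plate MDA-kb2 cells, rest 5 hr at 37C without CO2; pin in compounds in DMSO; add R1881 to 0.5 nM final; incubate 16 hr; add CellTiter-Fluor, 30 min; read fluorescence.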

Assay [11] can be described thus: qHTS assay to identify small molecule phospholipidosis (PLD) inducers (AID 1259344; active means well fitted curve in the direction sought with a large enough effect; an effect the other way counts as inactive or inconclusive). A digest of the protocol: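 Cells (HepG2, 900 per well) attach for 4 h, receive LipidTOX Red and compound together, incubate 24 h at 37 C, are fixed 30 min with paraformaldehyde/Hoechst, then imaged at one site per well.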
The nature of assay [12]: qHTS assay to identify small molecule HDAC inhibitors (AID 1259364).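 Further: wild-type HCT-116 cells with endogenous class I/II HDAC activity; top concentration of the series differs between compounds; nearly all actives have a fitted effect of over 45% in size.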 A digest of the protocol:
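Cells (HCT-116, wild type) are seeded at 1,500 per well, incubated overnight, treated with compound in DMSO for 2 hr, then developed with HDAC-Glo I/II reagent for 30 min at room temperature.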

The nature of assay [13]: qHTS assay to identify small molecule agonists of the sonic hedgehog signaling (Shh) pathway (AID 1259368; calls by dose curve;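 further: NIH/3T3-derived 3T3Gli1-Luc cells carrying a stable Gli1-driven firefly luciferase reporter; series mostly up to about 92 µM; nearly all actives have a fitted effect of over 15% in size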). A digest of the protocol:
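Cells of a mouse NIH/3T3 clone stably expressing luciferase under the Gli1 transcriptional response element are exposed to test chemicals for 24 hr at 37 C. Pathway activation is detected as a rise in luminescence.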

Assay [14] can be described thus: qHTS RealTime-Glo MT Cell Viability Assay in HEK293 cells - 24 hour (AID 1224886). Further: nearly all actives have a fitted effect of over 50% in size. Further: potency means the concentration at half of the fitted maximal effect. A digest of the protocol:
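HEK293 cells were seeded at 600 cells/well together with NanoLuc luciferase and cell-permeant prosubstrate, preincubated 5 h at 37 C/5% CO2, then given compound in DMSO by pintool. Luminescence from viable-cell prosubstrate reduction was read repeatedly over 40 h.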

Assay [15] in a line: qHTS assay to identify small molecule HDAC inhibitors - cell viability counter screen (AID 1259365). A digest of the protocol: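 Wild-type HCT-116 cells, 1,500/well, cultured overnight, then compound-treated 2 h at 37 C. Viability measured as ATP luminescence with CellTiter-Glo after 30 min at room temperature.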
The nature of assay [16]: qHTS assay to identify small molecule agonists of the sonic hedgehog signaling (Shh) pathway - cell viability counter screen (AID 1259366). Further: nearly all actives have a fitted effect of over 50% in size. Further: potency means the concentration at half of the fitted maximal effect. A digest of the protocol: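 NIH/3T3-derived Gli1-Luc reporter cells, 2,000 per well, received compound after 4 h and were treated about 23 h at 37C. Viability measured in the same wells by CellTiter-Fluor fluorescence after 1 h.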
Assay [17] in a line: qHTS assay to identify small molecule antagonists of the sonic hedgehog signaling (Shh) pathway - cell viability counter screen (AID 1259367). Further: nearly all actives have a fitted effect of over 55% in size. A digest of the protocol:
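Cytotoxicity was assessed in parallel with Shh reporter activity by measuring live-cell protease fluorescence (CellTiter-Fluor) in NIH/3T3 cells stably carrying Gli1-Luc, treated with compound under conditioned medium stimulation for 23 hr plus 1 hr reagent incubation.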

Assay [18] in a line: A CellTox Green Cytotoxicity Assay to monitor cytotoxicity in HepG2 cells - 32 hour (AID 1224883). Further: nearly all actives have a fitted effect of over 50% in size. Further: potency means the concentration at half of the fitted maximal effect. A digest of the protocol: as §2
Assay [19] deals with Estrogen receptor (Homo sapiens) (UniProt P03372). In words: qHTS assay to identify small molecule antagonists of the estrogen receptor alpha (ER-alpha) signaling pathway using the BG1 cell line in the presence of 0.1 nM 17-beta-estradiol (AID 1259244). Further: nearly all actives have a fitted effect of over 50% in size. The procedure, abridged:
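Antagonist mode: compounds in DMSO are pinned onto VM7Luc4E2 reporter cells, 0.1 nM final 17beta-estradiol is added, and after 22 h at 37C luciferase luminescence is measured with ONE-Glo.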

In assay [20] the target is Androgen receptor (Homo sapiens) (UniProt P10275). In words: qHTS assay to identify small molecule antagonists of the androgen receptor (AR) signaling pathway using the MDA cell line in the presence of 0.5 nM R1881 (AID 1259243). Further: nearly all actives have a fitted effect of over 50% in size. A digest of the protocol:
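Stably transfected MDA-kb2 cells express luciferase from an MMTV promoter bearing both AR and GR response elements. Compounds plus 0.5 nM R1881 (final) were incubated 16 hr at 37C without CO2, then luminescence measured.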

Where “and” joins values, the source holds several entries; their conditions need not be identical. Equal values may be shown once. A number with no mark means an inactive call. Inconclusive results are not listed. Calls of active or inactive are those of the source. Unless noted, the call rests on the fitted dose curve; in most records, active means well fitted curve in the direction sought with a large enough effect in the repeat runs; inconclusive means weak or mixed curves; inactive means no such curve, though single readings can be large; an effect the other way counts as inactive or inconclusive.

Estrogen receptor (Homo sapiens), sequence (P03372 whole entry, looked up): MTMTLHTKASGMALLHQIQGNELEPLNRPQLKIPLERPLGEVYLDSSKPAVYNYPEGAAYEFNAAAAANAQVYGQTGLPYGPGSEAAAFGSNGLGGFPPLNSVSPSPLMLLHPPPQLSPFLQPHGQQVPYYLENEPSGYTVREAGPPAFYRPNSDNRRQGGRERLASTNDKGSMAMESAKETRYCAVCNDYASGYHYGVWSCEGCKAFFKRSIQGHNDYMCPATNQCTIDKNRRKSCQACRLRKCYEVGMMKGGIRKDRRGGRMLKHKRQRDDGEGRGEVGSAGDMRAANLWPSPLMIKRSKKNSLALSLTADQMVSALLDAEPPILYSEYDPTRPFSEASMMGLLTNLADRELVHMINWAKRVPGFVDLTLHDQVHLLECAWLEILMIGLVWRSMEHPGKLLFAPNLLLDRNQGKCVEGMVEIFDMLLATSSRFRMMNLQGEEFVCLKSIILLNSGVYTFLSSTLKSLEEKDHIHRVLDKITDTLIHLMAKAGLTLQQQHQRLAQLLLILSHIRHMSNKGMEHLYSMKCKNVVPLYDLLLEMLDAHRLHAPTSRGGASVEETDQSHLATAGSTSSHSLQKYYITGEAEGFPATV
Androgen receptor (Homo sapiens), sequence (P10275 whole entry, looked up): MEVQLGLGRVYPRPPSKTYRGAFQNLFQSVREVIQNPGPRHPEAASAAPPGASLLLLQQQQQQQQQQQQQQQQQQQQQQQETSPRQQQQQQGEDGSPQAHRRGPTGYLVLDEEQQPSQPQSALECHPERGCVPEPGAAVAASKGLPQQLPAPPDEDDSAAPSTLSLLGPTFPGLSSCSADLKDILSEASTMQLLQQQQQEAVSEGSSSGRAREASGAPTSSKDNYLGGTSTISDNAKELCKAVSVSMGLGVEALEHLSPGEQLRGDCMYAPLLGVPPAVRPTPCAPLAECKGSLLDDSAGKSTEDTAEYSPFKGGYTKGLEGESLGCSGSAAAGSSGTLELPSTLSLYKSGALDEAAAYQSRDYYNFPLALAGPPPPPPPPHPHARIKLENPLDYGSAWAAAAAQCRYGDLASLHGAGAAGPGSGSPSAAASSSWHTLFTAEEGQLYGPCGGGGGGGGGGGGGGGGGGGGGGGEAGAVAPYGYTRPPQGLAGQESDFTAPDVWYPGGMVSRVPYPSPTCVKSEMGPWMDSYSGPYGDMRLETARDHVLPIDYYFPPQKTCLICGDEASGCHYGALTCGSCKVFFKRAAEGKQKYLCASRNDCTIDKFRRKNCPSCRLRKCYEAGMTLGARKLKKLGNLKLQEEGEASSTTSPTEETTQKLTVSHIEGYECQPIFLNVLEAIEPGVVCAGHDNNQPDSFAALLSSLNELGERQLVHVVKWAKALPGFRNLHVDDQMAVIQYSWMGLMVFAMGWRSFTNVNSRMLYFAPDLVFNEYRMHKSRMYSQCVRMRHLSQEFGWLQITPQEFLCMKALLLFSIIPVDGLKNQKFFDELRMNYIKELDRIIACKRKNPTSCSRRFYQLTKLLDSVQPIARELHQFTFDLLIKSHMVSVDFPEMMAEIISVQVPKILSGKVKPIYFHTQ

For `COc1ccc(C(=O)c2c(C)n(CCN3CCOCC3)c3ccccc23)cc1`, the Potency entry in assay [1], in assay [3], in assay [4], in [5], in assay [6] and in assay [9] was “inactive” in each case. Besides, the Potency result in [10], in [12] and in [13] was “inactive” throughout. The Potency in [2] was 0.952 µM (active); in assay [8], 1.07 µM (active). Moreover, the outcome in assay [7] and in [11] was inactive.
Turning to `CCCCOC(=O)CCC(=O)OCCCC`, the Potency result in [1], in assay [2], in assay [3], in assay [4], in [14] and in assay [5] was “inactive” throughout. The Potency entry in [6], in assay [8], in assay [9], in [10], in assay [12] and in [15] was “inactive” throughout. Besides, the Potency entry in assay [16], in [17] and in [13] was “inactive” each time. Besides, in assay [7], the call was inactive.
Turning to `Nc1ccc2c(c1)Cc1ccccc1-2`, the Potency entry in assay [1], in assay [2], in assay [18], in assay [3], in assay [4] and in assay [5] was “inactive” each time. In addition, the Potency entry in assay [6], in [8], in [9], in assay [10], in assay [12] and in assay [15] was “inactive” each time. Also, the Potency entry in assay [16], in [17] and in assay [13] was “inactive” each time. Also, the outcome in [7] was inactive.
Take `CC(C)(C)c1ccc(CCOc2ncnc3ccccc23)cc1`: the Potency entry in [1], in [2], in assay [3], in assay [4], in [14] and in [5] was “inactive” each time. Also, the Potency result in assay [6], in assay [8], in [9], in [10], in [19] and in assay [12] was “inactive” each time. Further, the Potency result in assay [15], in assay [16], in assay [17] and in [13] was “inactive” in each case. Also, the result in assay [7] was inactive.
Consider `CCCN(CCC)C(=O)Cc1c(-c2ccc(Cl)cc2)nc2ccc(Cl)cn12`, for which the Potency result in assay [1], in [2], in assay [3], in assay [4], in assay [6] and in [8] was “inactive” throughout. Further, the Potency entry in assay [9], in assay [10], in [12], in [15] and in assay [13] was “inactive” throughout. For the same compound, the Potency in [14] and in assay [5] was 5.35 µM (active) in each case. Also, the compound was called inactive in [7] and in assay [11].
For `Clc1ccc2ccccc2c1`, in [1], the Potency is 50.5 µM (active). Further, the Potency result in [2], in assay [18], in assay [4], in assay [8], in [9] and in assay [10] was “inactive” in each case. The Potency entry in [20], in assay [19], in assay [12], in [15], in assay [16] and in [17] was “inactive” each time. Moreover, the Potency entry in assay [13] was “inactive”. For the same compound, the result in assay [7] was inactive.
In the case of `O=[N+]([O-])/C=C/c1ccccc1`, the Potency entry in [2], in assay [3], in assay [9], in assay [12], in assay [17] and in assay [13] was “inactive” each time. Further, the Potency in assay [18] was 17.7 µM (active); in assay [4] it was 49.8 µM (active) and 21.9 µM (active); in [14], 6.27 µM (active) and 13.8 µM (active); in assay [5] it was 14 µM (active) and 15.5 µM (active); in assay [16], 5.54 µM (active) and 10.9 µM (active). Moreover, the result in assay [7] was inactive.
In the case of `O=C(NC(=O)c1cc(F)c(F)cc1Cl)Nc1cc(F)ccc1N1CCC(C(=O)O)CC1`, the Potency result in [1], in [18], in assay [3], in [4], in [14] and in [5] was “inactive” in each case. Further, the Potency entry in [6], in [9], in assay [10], in [12], in assay [16] and in [17] was “inactive” each time. Also, in assay [13], the Potency result is “inactive”. The compound was classed as inactive in [7].

The values are drawn from PubChem BioAssay (Tox21).
